Assay outcomes deposited in PubChem BioAssay by National Center for Advancing Translational Sciences (NCATS).
Only some compounds are listed: those with a hit (about 6.1% of all), similar ones and a draw of the others.
RORg inh – ROR gamma (mouse) transcription inhibition; P51450; Drosophila S2 Gal4-RORgamma UAS-luciferase reporter, 20 h; Potency, µM (series often up to 53.6 µM), for inactives: at the top dose activity change, negative = inhibition, usual class: inhibitors; hit rate 5.4% among 310,000; further: on the % scale 0 is the no-effect control and ±100 the full control effect; nearly all actives have a fitted effect of over 60% in size
Target sequence (P51450 whole entry, looked up, the tested form may be a part): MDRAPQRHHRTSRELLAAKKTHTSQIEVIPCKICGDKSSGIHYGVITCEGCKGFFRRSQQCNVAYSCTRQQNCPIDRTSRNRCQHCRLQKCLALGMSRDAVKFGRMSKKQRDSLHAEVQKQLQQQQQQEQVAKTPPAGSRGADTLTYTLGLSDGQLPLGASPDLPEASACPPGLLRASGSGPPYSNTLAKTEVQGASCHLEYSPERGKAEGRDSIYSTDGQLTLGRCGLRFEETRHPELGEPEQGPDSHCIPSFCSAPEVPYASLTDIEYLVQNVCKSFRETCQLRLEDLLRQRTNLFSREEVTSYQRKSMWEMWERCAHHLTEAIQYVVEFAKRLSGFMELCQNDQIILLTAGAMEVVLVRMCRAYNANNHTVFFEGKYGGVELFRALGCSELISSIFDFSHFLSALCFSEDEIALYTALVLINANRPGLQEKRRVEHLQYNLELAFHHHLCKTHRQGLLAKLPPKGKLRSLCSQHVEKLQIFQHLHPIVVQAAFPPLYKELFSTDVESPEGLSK
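Stably transfected Drosophila Schneider cells are the test system, with ROR gamma fused to Gal4 and luciferase under UAS control; luminescence is read after 20 hr of 700 uM copper sulfate induction at ambient temperature.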
HepG2 tox – kills HepG2 cells in TGF-b inhibitor counter-screen; HepG2 CAGA-GFP viability, ATP luminescence, 18 h; Potency, µM (titrated, usually from 46.1 µM), for the others: at the top dose activity change, negative = cytotoxicity, most hits filed as cytotoxic; hit rate 0.76% among 410,000; AID 588856
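CellTiter-Glo luminescence gave cytotoxicity after 18 hours at 37 degrees C. The cells were HepG2 CAGA-GFP in 1% FBS DMEM, stimulated with 500 pg/mL TGF-beta after compound addition. %Activity was normalised to no-cell wells (complete cell-killing) and DMSO (no toxicity), and curves were fitted and classified.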
VP16 counter – inhibits Gal4-VP16 luciferase reporter, ROR gamma counter-screen. Drosophila S2 Gal4-VP16 UAS-luciferase, luminescence, 20 h. Potency, µM (doses to about 53.6 µM), for the others: top-dose activity, negative = inhibition, most hits filed as inhibitors. hit rate 3.5% among 310,000. AID 2546;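 further: Gal4-VP16 expression switched on by copper sulfate through the metallothionein promoter; on the % scale 0 is the no-effect control and ±100 the full control effect; nearly all actives have a fitted effect of over 50% in size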
ATXN2 expr inh – inhibitors of ATXN2 expression; HEK-293 ATXN2-luciferase reporter, luminescence, 24 h; AID 1745845; hit rate 0.72% among 360,000; Potency, µM (series often up to 57 µM), inactives show top-dose activity change, negative = inhibition, actives largely listed as inhibitors; further: on the % scale 0 is the no-effect control and ±100 the full control effect; nearly all actives have a fitted effect of over 55% in size
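ATXN2-luciferase reporter cells (luciferase flanked by upstream and downstream ATXN2 gene portions) were treated 24 h at 37 °C with compounds at up to 57 uM. SteadyGlo luminescence gave expression; GF-AFC fluorescence gave viability.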
TGFb SMAD3 inh – inhibitors of TGF-b signaling | HepG2 CAGA-GFP TGF-b/SMAD3 reporter, GFP fluorescence, 18 h; TGF-beta stimulated, 500 pg/mL final | AID 588855 | hit rate 1.2% among 410,000 | Potency, µM (highest dose often 46.1 µM), for inactives: top-dose activity, negative = inhibition, actives largely listed as inhibitors; further: on the % scale 0 is the no-effect control and ±100 the full control effect; nearly all actives have a fitted effect of over 65% in size
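Using HEPG2 CAGA-GFP reporter cells at 1000 cells/well, we pinned test compounds, stimulated with recombinant TGF-beta (500 pg/mL final) and measured total well GFP after 18 h.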
ATXN viability – cell viability loss in ATXN counter-screen. S2 cells (HEK-293 line with an ATXN2-luciferase reporter) viability, CellTiter-Fluor protease fluorescence, 24 h. Potency, µM (titrated, usually from 56.7 µM), most hits filed as cytotoxic. hit rate 0.49% among 400,000; further: nearly all actives have a fitted effect of over 40% in size
Numbers without * were called inactive; i = inactive; ? = inconclusive; . = not tested or not shown; [ ] = dose if it differs, or a comment. The call rests on the fitted dose curve; in most records, active means well fitted curve in the direction sought with a large enough effect; inconclusive means small, poorly fitted or top-dose-only effect, or another doubt; inactive means no such curve, though single readings can be large; an effect the other way counts as inactive or inconclusive. Potency means the concentration at half of the fitted maximal effect.

SMILES	RORg inh	HepG2 tox	VP16 counter	ATXN2 expr inh	TGFb SMAD3 inh	ATXN viability
CCOc1ccc(C(=O)NCCc2sc3nc(-c4ccc(Cl)cc4)nn3c2C)cc1OCC	.	-11%	.	.	-29%	.
O=c1cc(CCl)nc2sc3ccccc3n12	?	16µM*	-9%	28%[11.3 µM]	?	?
COc1ccc(C(=O)OCC(=O)c2ccc(C3CCCCC3)cc2)cc1	17%	-29%	-8%[0.365 µM]	-7%	-9%	i
C=CCNC(=S)N/N=C(\C)c1cc(OC)c(OC)c(OC)c1	2µM*	-30%	4.5µM*	-1%	?	i
O=C(Nc1nc2ccccc2[nH]1)c1cccc(Cl)c1	4µM*	-17%	4.5µM*	.	-1%	?
CCOC(=O)c1ccc(NC(=O)c2nc[nH]c2C(=O)NCCCCNC(=O)c2[nH]cnc2C(=O)Nc2ccc(C(=O)OCC)cc2)cc1	.	0%	.	6%	-3%	i
O=C(NNC(=S)NC1CC2C=CC1C2)c1ccncc1 (centres undefined)	-15%	21%	-4%	-2%	30%	i
Cc1ccc(NC(=O)Cn2c(=O)n(Cc3ccc4c(c3)OCO4)c(=O)c3ccc(C(=O)NC4CCCCC4)cc32)cc1	.	-16%	.	9%	-2%	i
COc1ccc(Nc2c3c(nc4c(-c5ccccc5)c(C)nn24)CCC3)cc1	3.2µM*	0%	3.5µM*	-2%	0%	i
O=C(CCSc1ccccn1)c1ccccc1	20µM*	-23%	?	9%	?	i
COc1cccc(NC(CNS(=O)(=O)c2ccc(Cl)cc2)c2ccccc2)c1 (centres undefined)	.	-101%	.	?	11µM*	?
Cc1ccc(SCCNC(=S)Nc2ccc(C)c(C)c2)cc1	4.5µM*	-27%	8.9µM*	0%	?	i
Cc1ccc(CN2CCOc3ccc(CN4CCC(O)(c5cccnc5)CC4)cc3C2)cc1C	.	.	.	.	.	i
CN(CC=CC#CC(C)(C)C)Cc1cccc2ccccc12	.	.	.	-15%	.	.
CCCCCN(CCCOC)C(=O)C(CCC(=O)O)NC(=O)c1ccc(Cl)c(Cl)c1 (centres undefined)	.	.	.	6%	.	i
CC(=O)N1CCN(C(=S)Nc2ccc(SC(F)F)cc2)CC1	32%	4%	-6%	-23%	2%	i
O=C(CN1CCCCCC1)Nc1ccccc1Oc1ccccc1	-8%	-13%	5%[10 µM]	-6%	0%	i
CCc1nc2c(OCc3ccc(Cl)cc3Cl)cccn2c1N(C)C(=O)C1CC1	.	-30%	.	?	?	18µM*
Cc1ccc(NC(=O)c2ccc(-c3nn(C)c(=O)c4ccccc34)cc2)cc1	-28%	-5%	-9%	?	-5%	?
COc1ccccc1NC(=S)NCCc1ccccc1	6.3µM*	-22%	?	28%	?	i
Cc1csc2ncnc(N3CCN(S(=O)(=O)c4cccc(C(F)(F)F)c4)CC3)c12	?	-18%	10µM*	-27%	?	i
O=C(COC(=O)c1ccc([N+](=O)[O-])s1)NCc1ccccc1	11µM*	1%	-24%	4%	0%	i
COc1ccc(NC(=S)NC(NC(=O)C(C)C)C(Cl)(Cl)Cl)c([N+](=O)[O-])c1 (centres undefined)	18µM*	-8%	?	15%	-14%	i
C/C(=N\NC(=O)C(C)n1nc(C)c([N+](=O)[O-])c1C)c1ccccc1O (centres undefined)	0.14µM*	-20%	0.18µM*	16µM*	?	i
CCCOc1cccc(C2c3c(oc4ccc(F)cc4c3=O)C(=O)N2CCc2ccc(OC)cc2)c1 (centres undefined)	.	-6%	.	12%	-5%	i
SMILES	RORg inh	HepG2 tox	VP16 counter	ATXN2 expr inh	TGFb SMAD3 inh	ATXN viability
O=C1C(=C(c2ccccc2)N2CCOCC2)Cc2ccccc21	.	8.9µM*	.	.	3.2µM*	?
COc1cc2c(cc1NC(=S)NC(=O)/C=C/c1ccco1)oc1ccccc12	3.2µM*	-25%	5µM*	?	-4%	?
Cc1ccc2ccc(Cl)cc2n1	.	.	.	17%	.	i
Cc1ccccc1NC(=S)N1CCN(c2ccccc2Cl)CC1	7.1µM*	2%	7.1µM*	14%	-1%	i
CN(C)c1ccc(C(CNS(=O)(=O)c2ccc(Cl)cc2)N2CCCC2)cc1 (centres undefined)	.	-58%	.	.	-1%	.
O=C(C[N+]1(CCc2ccccc2)CCOCC1)c1ccccc1	.	-33%	.	.	5%	.
Cc1ccc2nc(NC(=O)c3cc(=O)c4cc(C)c(C)cc4o3)sc2c1	.	3%	.	12%	-5%	i
CCNC(=S)N1CCN(c2nc(-c3cccc(OC)c3)cs2)CC1	14%	-11%	?	144%	?	?
Clc1cccc(CNc2cc(-c3ccccc3)nc3nncn23)c1	.	-65%	.	.	?	.
CCOc1ccc(NC(=S)N(CCOC)C(C)c2ccco2)cc1 (centres undefined)	8.9µM*	-4%	?	.	-5%	i
COc1cccc(/C=C/C(=O)Nc2ccc3nc(N4CCN(C)CC4)cc(C)c3c2)c1OC	.	-75%	.	-13%	?	?
COc1cccc(C(=O)N(Cc2ccc(N(C)C)cc2)Cc2ccco2)c1	.	-23%	.	.	.	.
Cc1ccc(O)c(NC(=O)c2cc(-c3ccccc3Cl)on2)c1	34%	-5%	5%	42%	-16%	i
COc1cc2c(NC3CCN(C)CC3)nc(N3CCCN(C)CC3)nc2cc1OCC1CCNCC1	.	0%	.	.	-16%	.
CCOc1ccc(CC(=O)NCCS(=O)(=O)N2CCN(c3ccccc3OC)CC2)cc1	.	-18%	.	.	?	.
O=S(=O)(CCSc1nc2ccccc2s1)c1nc2ccccc2s1	7.1µM*	-96%	16µM*	?	?	16µM*
CS(=O)(=O)N1CCC(c2noc(-c3ccc(C(F)(F)F)cc3)n2)CC1	?	-31%	10µM*	-11%	-23%	i
CC(C)(C)c1ccc(-c2nnc(SC3CCOC3=O)n2Cc2ccccc2)cc1 (centres undefined)	16µM*	3%	?	7%	-9%	i
COc1cccc2cc(/C(C)=N/Nc3nc(-c4cc(C)ccc4C)cs3)c(=O)oc12	0.79µM*	4%	-6%	12%	?	i
COC(=O)c1ccc2c(=O)n(-c3ccc(OC)cc3)c(=S)[nH]c2c1	2.8µM*	1%	5.6µM*	-23%	-14%	?
O=C(/C=C/Sc1ccccc1)c1ccc(Cl)cc1	?	11µM*	14µM*	?	8.9µM*	.
Cc1ccc(CN2C[C@H](Sc3ccccn3)C[C@H]2C(=O)Nc2ccc3sc(C)nc3c2)c(C)c1	.	.	.	.	.	i
